We go through eleven molecules from publication PMC5540273 (PLoS ONE, 2017).

Test systems include LRRK2; LTK; LYN; MAK; MAP3K15; MAP3K1; MAP3K2; MAP3K3; MAP3K4; MAP4K2; MAP4K3; MAP4K4; MAP4K5; MAPKAPK2; MAPKAPK5; MARK1; MARK2; MARK3; MARK4.
Conditions in all cases: concentration: 1 μM, replicates: in singlicate; n = 1
The test system of a further experiment is T1, LZK.
T1 construct: gene MAP3K13
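Note: KINOMEscan kinase panel screen.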

`Fc1ccc(-c2nc[nH]c2-c2ccncc2)cc1` [SB-217360]: the “%Inh” value in the experiment on LRRK2 is 0%; with LTK, 0%; with LYN, 0%; in the experiment on LZK, 0%; in the experiment with MAK, 5%; in the experiment with MAP3K15 it was 3%. Besides, the “%Inh” value in the experiment with MAP3K1 turned out to be 0%; in the experiment on MAP3K2 it was 18%; in the experiment with MAP3K3 it was 0%; in the experiment with MAP3K4, 0%; in the experiment on MAP4K2 it was 0%; with MAP4K3, 2%. The “%Inh” value with MAP4K4 turned out to be 10%; in the experiment on MAP4K5, 0%; with MAPKAPK2, 0%; in the experiment with MAPKAPK5, 0%; in the experiment with MARK1 it was 12%; in the experiment with MARK2 it was 4%. The “%Inh” value in the experiment on MARK3 amounted to 0%; in the experiment with MARK4, 30%.
With `CC(=O)c1c(C)c2cnc(Nc3ccn(C)n3)nc2n(C2CCCC2)c1=O`, the “%Inh” value in the experiment with LRRK2 worked out at 0%; in the experiment with LTK, 0%; with LYN, 10%; in the experiment with LZK it was 0%; with MAK, 0%; in the experiment with MAP3K15, 0%. Further, the “%Inh” value came to 0% in the experiment with MAP3K1; 0% with MAP3K2; 0% with MAP3K3; 0% with MAP3K4; 0% in the experiment on MAP4K2; 24% with MAP4K3. Also, the “%Inh” value in the experiment on MAP4K4, in the experiment with MAP4K5, with MAPKAPK2, with MAPKAPK5, in the experiment with MARK1 and in the experiment with MARK2 was 0% in each case. In addition, the “%Inh” value in the experiment with MARK3 is 12%; in the experiment on MARK4, 0%.
In the case of `O=c1cc(N2CCOCC2)nc2n(Cc3ccccc3F)ccn12` [GSK2297428], the “%Inh” value in the experiment on LRRK2 is 0%; in the experiment on LTK it was 21%; with LYN it was 0%; in the experiment on LZK, 0%; with MAK it was 8%; in the experiment on MAP3K15, 0%. Also, the “%Inh” value in the experiment with MAP3K1 was determined as 2%; with MAP3K2 it was 0%; with MAP3K3, 0%; in the experiment with MAP3K4 it was 0%; in the experiment on MAP4K2 it was 0%; with MAP4K3 it was 0%. Also, the “%Inh” value is 0% with MAP4K4; 0% in the experiment with MAP4K5; 0% in the experiment on MAPKAPK2; 0% in the experiment with MAPKAPK5; 100% with MARK1; 0% with MARK2. Moreover, the “%Inh” value was 0% in the experiment on MARK3 and 69% in the experiment on MARK4.
As for `Fc1ccc(-c2nc3n(c2-c2ccncc2)CCS3)cc1` [GI98581], the “%Inh” value in the experiment on LRRK2 is recorded as 14%; in the experiment on LTK, 22%; with LYN, 0%; with LZK it was 3%; with MAK, 63%; with MAP3K15, 0%. Besides, the “%Inh” value turned out to be 13% with MAP3K1; 6% in the experiment on MAP3K2; 0% with MAP3K3; 10% in the experiment with MAP3K4; 0% in the experiment on MAP4K2; 0% in the experiment with MAP4K3. In addition, the “%Inh” value in the experiment with MAP4K4 is 26%; in the experiment on MAP4K5, 11%; with MAPKAPK2 it was 1%; with MAPKAPK5 it was 0%; in the experiment on MARK1, 0%; in the experiment with MARK2 it was 0%. Further, the “%Inh” value with MARK3 was 0%; with MARK4, 12%.
For the molecule `Cc1c(Cn2c(C)c(C)n3c(=O)cc(N4CCOCC4)nc23)cccc1C(F)(F)F` [GSK2328680], the “%Inh” value in the experiment on LRRK2 is 0%; with LTK, 0%; with LYN, 0%; in the experiment on LZK, 0%; in the experiment on MAK, 16%; with MAP3K15, 0%. Besides, the “%Inh” value in the experiment with MAP3K1 came out at 16%; in the experiment with MAP3K2, 0%; in the experiment with MAP3K3, 0%; with MAP3K4, 9%; with MAP4K2 it was 0%; with MAP4K3, 0%. Also, the “%Inh” value in the experiment with MAP4K4 turned out to be 0%; in the experiment on MAP4K5, 0%; in the experiment on MAPKAPK2, 16%; with MAPKAPK5, 0%; in the experiment with MARK1 it was 0%; in the experiment on MARK2, 0%. The “%Inh” value was 19% with MARK3 and 0% in the experiment with MARK4.
In the case of `O=C1NC(=O)C(c2ccc(Cl)cc2)=C1Nc1cccc(Cl)c1` [SB-317651], the “%Inh” value with LRRK2 was determined as 0%; with LTK, 0%; in the experiment with LYN it was 22%; in the experiment with LZK, 6%; in the experiment on MAK, 16%; with MAP3K15, 0%. Moreover, the “%Inh” value is recorded as 0% in the experiment on MAP3K1; 0% with MAP3K2; 0% with MAP3K3; 1% in the experiment on MAP3K4; 6% with MAP4K2; 1% in the experiment on MAP4K3. Besides, the “%Inh” value with MAP4K4 was 0%; in the experiment on MAP4K5 it was 0%; with MAPKAPK2, 0%; in the experiment on MAPKAPK5, 0%; in the experiment with MARK1 it was 0%; in the experiment on MARK2, 13%. In addition, the “%Inh” value turned out to be 6% in the experiment on MARK3 and 0% in the experiment on MARK4.
Regarding `CN1c2ccc(-c3ccc(C(N)=O)cc3)cc2-c2[nH]ncc2S1(=O)=O`, the “%Inh” value in the experiment with LRRK2, with LTK, in the experiment with LYN, in the experiment with LZK, with MAK and in the experiment on MAP3K15 was 0% each time. For the same molecule, the “%Inh” value in the experiment with MAP3K1 is on record as 0%; in the experiment with MAP3K2, 21%; with MAP3K3, 12%; in the experiment with MAP3K4, 0%; in the experiment on MAP4K2, 1%; in the experiment with MAP4K3, 6%. In addition, the “%Inh” value in the experiment with MAP4K4 came to 29%; in the experiment on MAP4K5, 23%; in the experiment on MAPKAPK2, 0%; in the experiment with MAPKAPK5 it was 0%; in the experiment with MARK1, 14%; in the experiment on MARK2, 0%. Besides, the figures for the “%Inh” value in the experiment on MARK3 and in the experiment on MARK4 were 0% and 27%, respectively.
Turning to `CNc1cc(-c2ccc3c(N)n[nH]c3c2)nc(N)n1` [GSK2224810], the “%Inh” value is recorded as 0% with LRRK2; 0% in the experiment with LTK; 0% in the experiment with LYN; 18% in the experiment with LZK; 0% in the experiment on MAK; 0% in the experiment on MAP3K15. In addition, the “%Inh” value turned out to be 0% with MAP3K1; 0% in the experiment on MAP3K2; 0% in the experiment on MAP3K3; 0% in the experiment with MAP3K4; 22% in the experiment with MAP4K2; 20% with MAP4K3. Moreover, the “%Inh” value is 0% in the experiment on MAP4K4; 0% in the experiment with MAP4K5; 49% with MAPKAPK2; 0% with MAPKAPK5; 0% in the experiment with MARK1; 7% with MARK2. The “%Inh” value with MARK3 and with MARK4 was 0% each time.
Consider `Cl.Cl.Cl.N#Cc1ccc(CCNc2nccc(-c3cccc(CN4CCNCC4)c3)n2)cc1` [GSK2137462], for which the “%Inh” value in the experiment on LRRK2 was found to be 0%; with LTK, 0%; with LYN, 1%; in the experiment on LZK it was 0%; in the experiment with MAK, 8%; in the experiment with MAP3K15, 0%. Moreover, the “%Inh” value in the experiment with MAP3K1 was determined as 15%; in the experiment with MAP3K2, 5%; in the experiment on MAP3K3, 0%; with MAP3K4, 0%; in the experiment on MAP4K2, 0%; in the experiment with MAP4K3, 8%. The “%Inh” value is on record as 21% with MAP4K4; 4% with MAP4K5; 0% in the experiment with MAPKAPK2; 0% in the experiment on MAPKAPK5; 0% in the experiment with MARK1; 6% in the experiment with MARK2. Moreover, the “%Inh” value with MARK3 came to 25%; in the experiment on MARK4 it was 0%.
As to `Cc1ccc(NC(=O)Nc2ccc(Cl)c(C(F)(F)F)c2)cc1-c1ccc(C(=O)Nc2ccncc2)cc1` [GSK1398470], the “%Inh” value is reported as 0% in the experiment with LRRK2; 4% in the experiment on LTK; 42% with LYN; 0% in the experiment on LZK; 15% in the experiment on MAK; 0% in the experiment with MAP3K15. The “%Inh” value in the experiment on MAP3K1 was 3%; with MAP3K2, 0%; in the experiment on MAP3K3, 0%; in the experiment with MAP3K4 it was 14%; with MAP4K2, 0%; with MAP4K3 it was 8%. For the same molecule, the “%Inh” value was 29% in the experiment on MAP4K4; 12% in the experiment with MAP4K5; 7% in the experiment on MAPKAPK2; 0% in the experiment on MAPKAPK5; 0% with MARK1; 13% in the experiment with MARK2. In addition, the “%Inh” value was determined as 8% with MARK3 and 0% with MARK4.
On to `Fc1ccc(-c2nn3cccc(F)c3c2-c2ccncc2)cc1` [GW475620], for which the “%Inh” value was determined as 24% in the experiment with LRRK2; 8% with LTK; 6% in the experiment with LYN; 0% in the experiment with LZK; 0% with MAK; 0% in the experiment with MAP3K15. The “%Inh” value is reported as 9% in the experiment on MAP3K1; 8% in the experiment on MAP3K2; 0% in the experiment on MAP3K3; 0% in the experiment on MAP3K4; 0% in the experiment with MAP4K2; 10% in the experiment on MAP4K3. For the same molecule, the “%Inh” value is reported as 47% in the experiment with MAP4K4; 24% in the experiment on MAP4K5; 29% with MAPKAPK2; 0% in the experiment on MAPKAPK5; 1% in the experiment on MARK1; 0% in the experiment with MARK2. Further, the “%Inh” value is listed as 0% in the experiment with MARK3 and 4% in the experiment with MARK4.
